# Source: PubChem BioAssay AID1117319 (Southern Research Institute, 2015)
# Values joined by “and” are separate entries in the source; they are usually repeats but may differ in a detail not shown here. Identical values can stand only once. Hit rate of the full screen: of about 260,000 compounds, about 1,500 (0.58%) were called active. About 5% were inconclusive and are not listed.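 How the source made its calls: active means inhibition above a set limit at one or more doses, reproduced on every date tested; inconclusive means results disagree between test dates, or hit never tested in dose response; inactive means the rest.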 The list is a sample of the results. Measured potencies and affinities stand elsewhere.
# Biological target: Virion infectivity factor (Human immunodeficiency virus type 1 group M subtype B (isolate BH10)) + Virion infectivity factor (Human immunodeficiency virus type 1 group M subtype B (isolate BRU/LAI)) + Virion infectivity factor (Human immunodeficiency virus type 1 group M subtype B (isolate PCV12)) + Virion infectivity factor (Human immunodeficiency virus type 1 group M subtype B (isolate HXB2)) + DNA dC->dU-editing enzyme APOBEC-3G (Homo sapiens) (UniProt P69720+P69721+P69722+P69723+Q9HC16)
# Assay: HIV-1 Vif–A3G interaction blockers – biochemical, TR-FRET, GST-Vif 1-94, biotin-A3G peptide, dose response retest, primary screen (AID 1117319);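 further: Vif residues 1-94 fused to GST binding biotinylated APOBEC3G peptide 110-148; 0% = full assay without inhibitor and 100% = GST in place of GST-Vif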
# Settings: TR-FRET GST-Vif / biotin-A3G peptide binding; active compounds read high
row,SMILES,inhibition
1,CC(=O)NC(=S)Nc1cc(C(=O)O)ccc1Cl,-3.72% (inactive)
2,CCCCC(=O)NC(=S)Nc1cc(C(=O)O)ccc1OC,6.07% (inactive)
3,CCCCC(c1nnnn1CCOC)N1CCN(C(=O)c2ccco2)CC1 (stereo not drawn),32.8% (inactive) and -5.2% (inactive)
4,Cc1ccc(CN(C)C(=O)CN2C(=O)NC3(CCCc4ccccc43)C2=O)c(C)c1 (stereo not drawn),-3.76% (inactive)
5,CN(C)C(=O)CSc1nnc(Cc2ccccc2)n1Cc1ccco1,7.45% (inactive)
6,O=C(Nc1cccc(-c2nnn(CC(=O)N3CCc4ccccc4C3)n2)c1)C1CCC1,-4.46% (inactive)
7,CC(C)CC(=O)Nc1ccccc1-c1nnn(CC(=O)N2CCc3ccccc3C2)n1,10.6% (inactive)
8,CC(=O)NCCOc1cccc2ccccc12,4.94% (inactive)
9,CC(=O)NN1C(=O)/C(=C\c2ccccc2)SC1=S,1.87% (inactive)
10,CC(=O)NN1C(=O)/C(=C/c2ccc(C(C)C)cc2)SC1=S,-3.47% (inactive)
11,CC(=O)NN1C(=O)/C(=C\c2ccc(C)cc2)SC1=S,-1.41% (inactive)
12,CC(=O)NN1C(=O)/C(=C\c2ccc(Cl)cc2)SC1=S,7.42% (inactive)
13,O=C(c1nc(-c2ccccc2)n(-c2ccccc2)n1)N1CCCCCC1,2.5% (inactive)
14,O=C(NNC(=O)c1cc(Cl)ccc1O)c1cccc(S(=O)(=O)N2CCOCC2)c1,4.69% (inactive)
15,COc1cccc(C(=O)NCc2ccc(N3CCN(C(=O)OC(C)(C)C)CC3)cc2)c1,4.61% (inactive)
16,CCN(CC)c1ccc(C(=O)Nn2cnc3ccccc3c2=O)cc1,-13% (inactive)
17,Cc1cc(-c2csc(N)n2)c(C)n1Cc1ccco1,20.6% (inactive)
18,CCNc1nc(-c2cc(C)n(Cc3ccco3)c2C)cs1,8.76% (inactive)
19,Cc1ccccc1NS(=O)(=O)c1cc(C(=O)NCCSC2CCCCC2)ccc1C,4.25% (inactive)
20,Cc1cc(C)c2c(=O)[nH]c(=O)n(Cc3ccccc3)c2n1,11.8% (inactive)
21,CCCCCCCCn1c2c(c(=N)c3ccccc31)CCC2,1.93% (inactive)
22,O=C1CN(/N=C/c2ccc([N+](=O)[O-])o2)C(=O)N1,6.04% (inactive)
23,O=C1NC(=S)S/C1=C\c1cccc([N+](=O)[O-])c1,0.14% (inactive)
24,CCC1(C)Cc2ccccc2-c2nc(NCCCO)n(-c3ccccc3)c(=O)c21 (stereo not drawn),-4.2% (inactive)

row,SMILES,inhibition
1,CC(C)COC(=O)Nc1nnc(SCCOc2ccccc2)s1,-6.77% (inactive)
2,O=C(c1cc2c(s1)-c1ccccc1OC2)N1CCN(c2ccccn2)CC1,-16.4% (inactive)
3,CCOc1cc(C(=O)OCC(=O)Nc2cc(C)on2)cc(OCC)c1OCC,-2.84% (inactive)
4,Clc1ccc(OCc2nn3c(-c4ccccc4)nnc3s2)c(Cl)c1,-0.95% (inactive)
5,Clc1ccc(OCc2nn3c(-c4ccco4)nnc3s2)cc1,2% (inactive)
6,COc1ccc(CN(C)C2CCCCC2)c(C)c1C,-2.5% (inactive)
7,COc1ccccc1NC(=O)CSc1nnc(CC(=O)Nc2ccccc2C)n1C,-12.1% (inactive)
8,CCOc1cccc(N2C(=O)CC(N3CCN(c4nc5ccccc5s4)CC3)C2=O)c1 (stereo not drawn),-1.33% (inactive)
9,Clc1cccc(/C=N\Nc2nccs2)c1,-1.1% (inactive)
10,O=C(N/N=C/c1ccc(O)c([N+](=O)[O-])c1)c1ccncc1,-22.5% (inactive)
11,COc1ccc(C(=O)NCc2ccncc2)cc1OC,24.8% (inactive)
12,O=C(O)c1cc(N=Nc2c(O)[nH]c3ccc([N+](=O)[O-])cc23)ccc1Cl,10% (inactive)
13,Cc1onc(-c2c(Cl)cccc2Cl)c1NC(=O)NNc1c(Cl)cncc1Cl,-3.28% (inactive)
14,CCOC=C1SC(=S)N(c2ccccc2OC)C1=O,-1.46% (inactive)
15,COc1ccccc1NC(=S)N1CCCCCC1,-0.41% (inactive)
16,CC(=O)Nc1ccc(NC(=O)CCc2ccc(C)o2)cc1,3.07% (inactive)
17,CCc1ccc(CCC(=O)Nc2ccc(S(N)(=O)=O)cc2)o1,68.2% (inactive)
18,O=C(COC(=O)COc1cccc(Br)c1)NCc1ccc2c(c1)OCO2,-4.12% (inactive)
19,CCOc1ncccc1C(=O)OCC(=O)c1c(N)n(C)c(=O)n(C)c1=O,-0.62% (inactive)
20,CCN(CC(=O)Nc1c(F)cccc1F)C(=O)c1c(-c2ccccc2Cl)noc1C,10.1% (inactive)
21,C=CCn1c(COc2ccc(Cl)cc2)nnc1SCc1ccc(C#N)cc1,-5.86% (inactive)
22,Cc1[nH]c2ccccc2c1-c1nc2ccccc2[nH]1,24.1% (inactive)
23,CCc1c(C)[nH]c2ccccc2c1=O,22.4% (inactive)
24,CCOc1ccc(CCNC(=O)CS(=O)Cc2nc(-c3ccc(C)cc3)oc2C)cc1 (stereo not drawn),5.23% (inactive)

row,SMILES,inhibition
1,COc1ccc(N2CCN(Cc3cc(=O)oc4cc(C)c(Cl)c(C)c34)CC2)cc1,4.75% (inactive)
2,O=C(NCCN1CCN(c2ccccc2)CC1)C1CCN(S(=O)(=O)c2cccc3nsnc23)CC1,-4.91% (inactive)
3,O=C(NCCc1ccccc1)C1CCN(S(=O)(=O)c2cccc3nonc23)CC1,-0.8% (inactive)
4,Cc1cc(=O)[nH]c(SCCCOc2ccccc2Cl)n1,-1.03% (inactive)
5,CCSc1n[nH]c2nc3c(c(=O)n12)C1(CCCCC1)Cc1ccccc1-3,-15.1% (inactive)
6,CCN(CC)C(=O)CSc1nnc(-c2ccccn2)n1-c1ccccc1OC,-5.38% (inactive)
7,Oc1c(Br)cc(Cl)cc1C=Nc1ccc(N2CCOCC2)cc1,29.3% (inactive)
8,O=[N+]([O-])c1cc(Cc2ccccc2)cc(C=Nc2ccc(N3CCOCC3)cc2)c1O,23.6% (inactive)
9,COc1cccc(C(=O)Nc2ccc(NC(=O)c3ccco3)c(Cl)c2)c1,-3.2% (inactive)
10,Cc1ccc(-c2cc(C(F)(F)F)n3nc(C(=O)Nc4ccon4)cc3n2)cc1C,10.8% (inactive)
11,Cc1nccn1CC(=O)N/N=C/c1cccc(O)c1,2.96% (inactive)
12,COc1ccc(/C=N/NC(=O)Cn2ccnc2C)cc1OC,-2.05% (inactive)
13,CNC(=O)C(=O)N/N=C/c1ccc(Br)cc1,17.2% (inactive)
14,COc1ccc(NC(=O)COc2ccccc2Cl)cc1S(=O)(=O)N1CCCCC1,11.7% (inactive)
15,O=C(CNS(=O)(=O)c1ccccc1Br)OCC(=O)N1CCc2ccccc21,4.27% (inactive)
16,Cc1onc(-c2c(F)cccc2Cl)c1C(=O)N1CCOC12CCCCC2,-10.5% (inactive)
17,Nc1ccc(S(=O)(=O)c2cccc(N)c2)cc1,0.36% (inactive)
18,Nc1ccc(S(=O)(=O)c2ccc(N)cc2)cc1,-4.69% (inactive)
19,COc1ccc(-c2csc3nc(C)nc(N4CCN(C(C)=O)CC4)c23)cc1OC,-6.79% (inactive)
20,COc1cc(S(=O)(=O)NC2CCCCC2)ccc1F,-3.56% (inactive)
21,COc1ccc(C2c3c(-c4ccccc4O)n[nH]c3C(=O)N2Cc2ccco2)cc1OC (stereo not drawn),-4.89% (inactive)
22,CC(C)[C@@H]1N[C@]2(C(=O)Nc3ccccc32)[C@@H]2C(=O)N(c3cccc(C(F)(F)F)c3)C(=O)[C@@H]21,7.45% (inactive)
23,NC(=O)C[C@@H]1N[C@]2(C(=O)Nc3ccccc32)[C@@H]2C(=O)N(C3CCCCC3)C(=O)[C@H]12,6.65% (inactive)
24,C=CCNC(=S)N/N=C/c1ccc(N(CC)Cc2ccccc2)cc1,-8.07% (inactive)

row,SMILES,inhibition
1,CCOC(=O)c1cc(-c2cccc(C(F)(F)F)c2)nc2nc(SC)[nH]c(=O)c12,-8.37% (inactive)
2,O=C(Nc1ccnn1C1CCN(Cc2ccc(C#CCCO)cc2)CC1)c1cccc(F)c1,4.84% (inactive)
3,CCS(=O)(=O)Nc1ccc(NC(C)=O)cc1,10.1% (inactive)
4,CNC(=O)CSc1nnc(-c2ccccc2)n1C,-0.87% (inactive)
5,Cc1oc(-c2cccc(Cl)c2)nc1CN1CCC(C(=O)N2CCN(c3ccccn3)CC2)CC1,6.2% (inactive)
6,CCc1ccc(-c2nc(CN3CCC(C(=O)N4CCN(c5ccccn5)CC4)CC3)c(C)o2)cc1,-7.35% (inactive)
7,CCOc1ccc2nc(NC(=O)C3CCCN(S(=O)(=O)c4c(C)noc4C)C3)sc2c1 (stereo not drawn),-3.03% (inactive)
8,Cc1cc(C(c2ccc(O)cc2)c2cc(C)c(O)cc2C)c(C)cc1O,1.89% (inactive)
9,Cc1cc(NC(=O)c2ccc(Cl)cc2)c(C)cc1O,-1.13% (inactive)
10,CCOC(=O)c1c(S(=O)(=O)NCC2CCN(Cc3cccc(F)c3)CC2)c(C)n(C)c1C,-4.42% (inactive)
11,O=C(CCN1C(=O)S/C(=C\c2cccs2)C1=O)NC1=NCCS1,25.6% (inactive)
12,O=C(CCN1C(=O)/C(=C/c2ccccc2Cl)SC1=S)NC1=NCCS1,9.65% (inactive)
13,CCC1(c2ccc(F)cc2)NC(=O)N(CC(=O)NCc2ccc(C)cc2)C1=O (stereo not drawn),-8.4% (inactive)
14,COc1cccc(C(=O)N2CCN(C(=O)Cc3ccccc3)CC2)c1,-2.27% (inactive)
15,CC1=NN(c2ccccc2)C(=O)/C1=C\c1cc(C)n(C)c1C,6.69% (inactive)
16,O=C(Cn1cnc2c(nnn2Cc2ccccc2)c1=O)NCc1ccco1,-2% (inactive)
17,Cc1ccc(Cn2nnc3c(=O)n(CC(=O)NCc4ccco4)cnc32)cc1,16.3% (inactive)
18,O=[N+]([O-])c1ccc(NCCCO)c(S(=O)(=O)N2CCOCC2)c1,-0.32% (inactive)
19,NS(=O)(=O)c1ccc(N/N=C/c2ccccc2C(=O)O)c([N+](=O)[O-])c1,-3.72% (inactive)
20,CC(O)CNc1ccc([N+](=O)[O-])cc1S(=O)(=O)N1CCOCC1 (stereo not drawn),6.02% (inactive)
21,NS(=O)(=O)c1ccc(N/N=C/c2ccc(O)cc2O)c([N+](=O)[O-])c1,-13.8% (inactive)
